Consider 4 compounds from PubChem BioAssay.

Inconclusive results are not listed. Calls of active or inactive are those of the source.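 How the source made its calls, unless noted: active means inhibition above the screen-wide mean plus 3 SD, about 51%; inactive means the rest.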

A short description of assay [1]: yeast TOR pathway RPL19A-GFP modulators, primary screen, cell-based, S. cerevisiae, multiplex flow cytometry (AID 1862; in the data active means percent of DMSO control GFP below about 86%;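 further: lower values mimic rapamycin by blocking the RPL19A rise seen in DMSO cells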). As to conditions: S. cerevisiae RPL19A-GFP strain, flow cytometry fluorescence, 3 h; at 10 µM; stronger effect = lower value. For orientation: Flow cytometry measures light scatter and fluorescence of single cells or particles in a stream.
Assay [2] in a line: modulators of MEP2-GFP levels in yeast, primary screen, S. cerevisiae, multiplex flow cytometry (AID 1867;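 active means GFP response, as percent of the DMSO control, above the screen-wide mean plus 3 SD, about 139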;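 further: median GFP channel fluorescence of barcode-gated MEP2-GFP cells measured by flow cytometry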). As to conditions: S. cerevisiae MEP2-GFP strain, 3 h, at 10 µM, stronger effect = higher value, 100% means same as DMSO wells.
A short description of assay [3]: modulators of CIT2-GFP expression in yeast, primary screen, S. cerevisiae, GFP fusion, multiplex flow cytometry (AID 1870;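 active means percent response above a set limit, the screen-wide mean plus 3 SD, cut at about 130% in these data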;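 further: barcoded CIT2-GFP strain pooled with four other GFP strains with rapamycin as positive control; median GFP fluorescence per well over plate mean of DMSO wells so 100% = DMSO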). As to conditions: 3 h, at 10 µM, stronger effect = higher value.
Assay [4] can be described thus: modulators of LAP4-GFP expression in yeast, primary screen, S. cerevisiae, multiplex flow cytometry (AID 1873;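 active means GFP signal, as percent of the solvent control, above the screen mean plus 3 SD, about 149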). As to conditions: 3 h, at 10 µM, stronger effect = higher value.
The nature of assay [5]: modulators of AGP1-GFP expression in yeast TOR pathway, primary screen, cell-based, multiplex flow cytometry, S. cerevisiae (AID 1887;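 active means GFP signal above the screen-wide mean plus 3 SD, that is over about 124.5% of the solvent control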;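 further: AGP1-GFP fusion strain of S. cerevisiae within a five-strain barcoded multiplex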). As to conditions: 3 h, at 10 µM, stronger effect = higher value.
A short description of assay [6]: inhibitors of CD8+ T cell-vesicle binding, pilot screen, LFA-1/ICAM-1 modulator project, MLPCN validation set, flow cytometry (AID 2523;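 active means response below a set limit, under 55% cells CD8-positive and vesicle-bound, and CD8 cells' 90th-percentile brightness under 279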;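 on vesicle binding response: mean PE anti-B7-1 fluorescence of CD8+ cells relative to row control; 100% = QL9-loaded vesicles with DMSO vehicle in the same plate row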). As to conditions: 2C mouse CD8+ T cells, at 7 µM, stronger effect = lower value; double positive events: measured here: CD8+/vesicle+ event percentage.
For assay [7], the target named is Integrin beta-1 (Homo sapiens) + Integrin alpha-4 (Homo sapiens) (UniProt P13612+P05556). The assay can be described thus: inhibition of HUTS-21 binding to VLA-4, pilot screen, VLA-4 allosteric modulator project, U937 cells, HUTS-21 mAb, flow cytometry, validation set (AID 2674;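 active means inhibition above 50%, about 3 SD of the validation set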;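 further: antibody binding induced by the VLA-4 ligand LDV present at three times its Kd; 0% = LDV ligand with antibody and no compound and 100% = antibody without LDV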). As to conditions: HUTS-21 LIBS mAb binding, at 6.7 µM, stronger effect = higher value, binding induced by LDV ligand.
Sequence of Integrin beta-1 (Homo sapiens) + Integrin alpha-4 (Homo sapiens) (P05556 whole entry, looked up): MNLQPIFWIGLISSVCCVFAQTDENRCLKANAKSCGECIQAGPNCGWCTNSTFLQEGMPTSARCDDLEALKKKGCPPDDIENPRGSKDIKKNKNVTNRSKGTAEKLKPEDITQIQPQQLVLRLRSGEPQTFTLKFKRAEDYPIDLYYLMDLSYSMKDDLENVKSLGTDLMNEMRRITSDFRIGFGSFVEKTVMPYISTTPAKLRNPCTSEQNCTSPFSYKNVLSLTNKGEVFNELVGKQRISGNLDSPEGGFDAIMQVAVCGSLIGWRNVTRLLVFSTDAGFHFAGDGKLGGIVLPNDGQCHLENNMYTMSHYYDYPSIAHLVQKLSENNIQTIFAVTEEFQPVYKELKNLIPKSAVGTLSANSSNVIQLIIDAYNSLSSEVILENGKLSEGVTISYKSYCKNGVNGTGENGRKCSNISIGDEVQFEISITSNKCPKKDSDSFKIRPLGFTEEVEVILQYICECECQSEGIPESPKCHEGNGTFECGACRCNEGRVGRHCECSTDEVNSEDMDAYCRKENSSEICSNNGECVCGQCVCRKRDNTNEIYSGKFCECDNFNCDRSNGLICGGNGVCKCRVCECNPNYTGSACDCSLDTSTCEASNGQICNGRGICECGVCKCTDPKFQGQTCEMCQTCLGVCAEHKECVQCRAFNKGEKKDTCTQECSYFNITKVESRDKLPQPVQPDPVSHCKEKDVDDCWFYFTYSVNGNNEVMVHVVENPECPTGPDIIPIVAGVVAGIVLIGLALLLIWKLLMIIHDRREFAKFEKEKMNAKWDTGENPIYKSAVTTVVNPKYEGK
Sequence of Integrin beta-1 (Homo sapiens) + Integrin alpha-4 (Homo sapiens) (P13612 whole entry, looked up): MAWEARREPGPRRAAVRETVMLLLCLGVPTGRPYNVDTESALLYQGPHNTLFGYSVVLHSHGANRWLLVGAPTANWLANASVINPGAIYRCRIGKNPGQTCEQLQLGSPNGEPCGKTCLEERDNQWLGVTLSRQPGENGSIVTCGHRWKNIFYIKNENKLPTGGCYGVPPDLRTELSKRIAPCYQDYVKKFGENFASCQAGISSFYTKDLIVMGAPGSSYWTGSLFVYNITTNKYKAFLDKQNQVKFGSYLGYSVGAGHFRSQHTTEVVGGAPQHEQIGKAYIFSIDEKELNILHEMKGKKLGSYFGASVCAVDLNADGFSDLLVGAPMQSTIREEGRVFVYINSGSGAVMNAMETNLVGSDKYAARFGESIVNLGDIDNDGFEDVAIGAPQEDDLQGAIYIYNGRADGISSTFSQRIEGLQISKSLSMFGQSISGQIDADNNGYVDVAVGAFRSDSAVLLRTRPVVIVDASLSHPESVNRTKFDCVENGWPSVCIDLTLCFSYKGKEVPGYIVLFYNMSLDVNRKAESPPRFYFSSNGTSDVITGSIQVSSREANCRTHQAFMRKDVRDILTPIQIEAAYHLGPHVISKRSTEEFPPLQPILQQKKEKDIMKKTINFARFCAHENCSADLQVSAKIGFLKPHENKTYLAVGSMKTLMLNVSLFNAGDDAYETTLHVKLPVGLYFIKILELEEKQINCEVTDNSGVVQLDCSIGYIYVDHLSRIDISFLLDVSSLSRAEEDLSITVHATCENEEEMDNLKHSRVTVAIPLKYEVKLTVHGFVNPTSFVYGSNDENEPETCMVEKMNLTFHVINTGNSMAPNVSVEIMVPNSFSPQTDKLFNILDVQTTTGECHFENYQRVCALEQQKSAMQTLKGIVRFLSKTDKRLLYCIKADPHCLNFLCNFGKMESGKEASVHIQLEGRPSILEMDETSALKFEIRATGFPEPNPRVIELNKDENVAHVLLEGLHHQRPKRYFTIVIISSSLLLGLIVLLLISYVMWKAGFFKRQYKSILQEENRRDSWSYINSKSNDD

Assay [8] can be described thus: superoxide lowering in aged yeast cells, pilot screen, validation compound set (AID 2706;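 active means superoxide response below 65% of plate, a cut near 3 SD across the whole screen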;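 further: yeast exposed to compound for one week at 30 degrees C before staining; 100% = mean of all compound wells on the same plate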). As to conditions: S. cerevisiae aging, superoxide DHE fluorescence; at 10 µM; stronger effect = lower value.
Assay [9] deals with Beta-adrenergic receptor kinase 1 (Homo sapiens) (UniProt P25098). The assay can be described thus: GRK2 binders displacing RNA aptamer, biochemical, validation, human GRK2, bead flow cytometry (AID 488806;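 active means aptamer binding inhibition above 30%, about 3 SD of noise from non-fluorescent compounds; inactive means inhibition at or below 30%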). As to conditions: bead-bound GRK2, FAM-aptamer displacement, at 10 µM, stronger effect = higher value.
Sequence of Beta-adrenergic receptor kinase 1 (Homo sapiens) (P25098 whole entry, looked up): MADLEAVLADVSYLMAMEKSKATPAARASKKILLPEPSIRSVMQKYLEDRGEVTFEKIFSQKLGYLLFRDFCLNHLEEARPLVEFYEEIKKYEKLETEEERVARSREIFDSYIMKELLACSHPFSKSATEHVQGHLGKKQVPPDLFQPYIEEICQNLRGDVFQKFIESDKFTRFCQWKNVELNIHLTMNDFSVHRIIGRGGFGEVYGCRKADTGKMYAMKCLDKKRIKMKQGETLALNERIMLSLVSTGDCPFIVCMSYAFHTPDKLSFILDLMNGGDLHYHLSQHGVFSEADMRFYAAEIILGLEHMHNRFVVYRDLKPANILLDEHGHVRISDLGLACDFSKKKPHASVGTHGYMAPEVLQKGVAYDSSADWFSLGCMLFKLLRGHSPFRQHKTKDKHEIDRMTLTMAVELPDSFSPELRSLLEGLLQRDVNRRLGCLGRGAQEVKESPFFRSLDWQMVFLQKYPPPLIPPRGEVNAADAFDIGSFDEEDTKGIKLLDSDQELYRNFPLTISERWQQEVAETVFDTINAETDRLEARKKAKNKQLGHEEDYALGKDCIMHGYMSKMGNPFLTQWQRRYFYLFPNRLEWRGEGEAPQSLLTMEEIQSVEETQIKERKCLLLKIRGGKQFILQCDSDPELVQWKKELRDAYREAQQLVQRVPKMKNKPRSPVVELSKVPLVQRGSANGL
The target of assay [10] is Beta-2 adrenergic receptor (Homo sapiens) (UniProt P07550). Nature of the assay: beta2AR agonists driving receptor internalization, pilot screen, cell-based, FAP fluorogen, flow cytometry, validation set (AID 504459;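 active means percent response above 42, roughly 3 SD of non-fluorescent test compounds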;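 further: agonist-driven loss of surface beta2AR via internalization measured by FAP dye flow cytometry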). As to conditions: Am2.2-beta2AR cells, FAP surface receptor flow cytometry; at 10 µM; stronger effect = higher value.
Sequence of Beta-2 adrenergic receptor (Homo sapiens) (P07550 whole entry, looked up): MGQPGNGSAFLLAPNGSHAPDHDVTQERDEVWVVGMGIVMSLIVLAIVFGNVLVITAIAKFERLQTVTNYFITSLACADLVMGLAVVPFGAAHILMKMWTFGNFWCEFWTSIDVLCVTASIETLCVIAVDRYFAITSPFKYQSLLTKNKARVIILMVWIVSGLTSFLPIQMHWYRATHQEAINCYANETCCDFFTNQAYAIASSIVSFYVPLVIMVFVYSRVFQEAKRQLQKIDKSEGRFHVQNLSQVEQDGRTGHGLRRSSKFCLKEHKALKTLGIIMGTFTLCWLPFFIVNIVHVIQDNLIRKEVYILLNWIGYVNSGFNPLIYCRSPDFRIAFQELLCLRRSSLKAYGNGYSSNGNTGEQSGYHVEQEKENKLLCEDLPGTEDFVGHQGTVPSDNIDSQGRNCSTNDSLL
Assay [11] addresses AP-2 complex subunit beta (Homo sapiens) (UniProt P63010). Nature of the assay: inhibitors of arrestin peptide binding to AP2, pilot screen, biochemical, validation set, GST-AP2 beads, flow cytometry (AID 504541;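 active means inhibition above 54%, about 3 SD of non-fluorescent compounds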;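 further: AP2 carries R879A mutation and is captured from E. coli lysate; bead-bound FITC arrestin peptide fluorescence measuring arrestin peptide binding to AP2; 0% = DMSO wells and 100% = excess unlabeled arrestin peptide control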). As to conditions: FITC arrestin peptide, at 10 µM, stronger effect = higher value, AP2 beta2 appendage fragment, R879A mutant.
Assay [12] can be described thus: yeast V-ATPase proton transport modulators, S. cerevisiae, pHLuorin, HTS validation (AID 504600; in the data active means response above about 15%;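 further: plate controls were DMSO for no effect and reference compound for full effect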). As to conditions: S. cerevisiae pHLuorin cytosolic pH, at 10 µM, stronger effect = higher value.
For assay [13], the system named is anti-desmoglein-3 scFv antibody binding to human DSG3. The assay can be described thus: inhibitors of anti-DSG3 scFv binding to DSG3, pilot screen, biochemical, validation compound set, bead-based, flow cytometry (AID 588368;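 active means binding below the plate cutoff, the plate median minus 3 SD, with a reading above zero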;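 further: signal is the median channel fluorescence of bead-bound GFP antibody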). As to conditions: Protein G beads, DSG3-Fc, scFv-GFP binding, at 10 µM, stronger effect = lower value.
Assay [14] can be described thus: inhibitors of fungal efflux pumps CDR1, CDR2, MDR1, pilot screen, validation compound set, multiplex, phenotypic (AID 588506;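 active means efflux inhibition above 0.42, the validation set average plus 4 SD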;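 further: Nile Red retained in cells so higher fluorescence means more efflux inhibition; 0 = negative control wells and 1 = enniatin B 25 µM full block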). As to conditions: S. cerevisiae pump-expressing triplex, Nile Red efflux flow cytometry; at 10 µM; stronger effect = higher value; the pumps come from Candida albicans.
Assay [15] has as its target ATP-binding cassette sub-family B member 6 (Homo sapiens) (UniProt Q9NP58). The assay can be described thus: ABCB6 transporter inhibitors, pilot screen, K562-ABCB6 cells, flow cytometry, validation set (AID 588550).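 Further: 0% = DMSO wells and 100% = benzethonium chloride 70 µM positive control.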 As to conditions: K562-ABCB6 porphyrin accumulation, 1 h, at 10 µM, stronger effect = higher value.
Assay [16] is described as follows: promoters of myeloid differentiation in arrested cells, primary screen, cell-based, GFP/MAC1 double positive, flow cytometry, validation set (AID 588685;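 active means differentiation response of at least 50%, scaled between solvent and reference control, from cells with both markers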;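 further: compound exposure lasts four days before antibody staining and flow analysis; 0% = DMSO wells and 100% = 5 µM fulvestrant positive control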). As to conditions: ER-HoxA9 marrow cells, stronger effect = higher value, normalized: vehicle 0, fulvestrant 100.

Sequence of ATP-binding cassette sub-family B member 6 (Homo sapiens) (Q9NP58 whole entry, looked up): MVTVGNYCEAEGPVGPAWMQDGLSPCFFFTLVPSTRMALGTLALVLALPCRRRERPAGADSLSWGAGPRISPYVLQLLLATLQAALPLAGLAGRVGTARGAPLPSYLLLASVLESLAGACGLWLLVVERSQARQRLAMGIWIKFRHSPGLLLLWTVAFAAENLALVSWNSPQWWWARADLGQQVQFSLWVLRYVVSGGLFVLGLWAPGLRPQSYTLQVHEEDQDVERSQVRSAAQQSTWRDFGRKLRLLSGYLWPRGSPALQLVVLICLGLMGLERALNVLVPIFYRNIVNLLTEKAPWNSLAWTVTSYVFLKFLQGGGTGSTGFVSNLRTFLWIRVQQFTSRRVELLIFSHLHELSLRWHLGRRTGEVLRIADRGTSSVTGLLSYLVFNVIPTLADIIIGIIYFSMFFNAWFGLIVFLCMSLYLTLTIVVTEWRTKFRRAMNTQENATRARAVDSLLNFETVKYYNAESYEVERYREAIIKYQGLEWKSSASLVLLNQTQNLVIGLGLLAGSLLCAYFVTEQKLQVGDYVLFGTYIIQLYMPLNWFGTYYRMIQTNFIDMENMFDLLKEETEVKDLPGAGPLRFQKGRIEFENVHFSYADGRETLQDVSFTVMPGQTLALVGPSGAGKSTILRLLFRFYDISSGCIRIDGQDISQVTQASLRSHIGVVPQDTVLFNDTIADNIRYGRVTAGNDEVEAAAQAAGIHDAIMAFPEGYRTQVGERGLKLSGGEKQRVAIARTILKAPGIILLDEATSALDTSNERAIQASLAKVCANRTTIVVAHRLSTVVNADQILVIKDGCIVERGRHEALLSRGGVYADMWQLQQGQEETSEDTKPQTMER
Sequence of AP-2 complex subunit beta (Homo sapiens) (P63010 whole entry, looked up, the tested form may be a part, one chain of several): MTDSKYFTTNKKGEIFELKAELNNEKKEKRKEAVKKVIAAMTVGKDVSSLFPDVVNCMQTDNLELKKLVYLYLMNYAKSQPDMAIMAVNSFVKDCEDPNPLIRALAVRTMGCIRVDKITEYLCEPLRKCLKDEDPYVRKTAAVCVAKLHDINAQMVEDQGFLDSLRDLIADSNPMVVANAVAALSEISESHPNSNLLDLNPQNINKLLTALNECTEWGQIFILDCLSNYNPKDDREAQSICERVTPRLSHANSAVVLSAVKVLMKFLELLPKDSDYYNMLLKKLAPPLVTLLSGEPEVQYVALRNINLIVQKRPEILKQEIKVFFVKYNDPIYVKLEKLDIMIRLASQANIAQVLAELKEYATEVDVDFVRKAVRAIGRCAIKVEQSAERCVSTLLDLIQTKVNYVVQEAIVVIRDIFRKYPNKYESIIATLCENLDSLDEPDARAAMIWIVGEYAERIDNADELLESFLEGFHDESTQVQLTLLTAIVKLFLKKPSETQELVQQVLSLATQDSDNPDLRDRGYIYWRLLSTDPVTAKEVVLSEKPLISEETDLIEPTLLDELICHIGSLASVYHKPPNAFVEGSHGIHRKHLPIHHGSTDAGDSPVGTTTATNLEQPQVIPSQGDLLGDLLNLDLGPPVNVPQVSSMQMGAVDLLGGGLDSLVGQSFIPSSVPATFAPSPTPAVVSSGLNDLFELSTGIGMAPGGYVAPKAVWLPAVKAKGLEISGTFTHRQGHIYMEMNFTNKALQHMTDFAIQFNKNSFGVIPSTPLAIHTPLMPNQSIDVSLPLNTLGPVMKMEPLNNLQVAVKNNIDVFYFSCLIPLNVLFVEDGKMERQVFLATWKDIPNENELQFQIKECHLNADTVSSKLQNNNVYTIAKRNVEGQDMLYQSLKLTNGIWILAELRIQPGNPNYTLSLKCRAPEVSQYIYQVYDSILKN

What is called inhibition is the relative decrease from the control value, in per cent. In the case of `CN(C)CCC(c1ccccc1)c1ccccn1` (stereo not drawn), the percent of DMSO control GFP in [1] was 97.2% (inactive). The GFP response vs DMSO in assay [2] is 130% (inactive); in assay [4] it was 83.6% (inactive). In addition, in [3], the percent response of DMSO control was 97.9% (inactive). Moreover, the GFP response, % of DMSO in [5] was 86.1% (inactive). The same compound had a double positive events in [6] of 64.9%. Also, in assay [6], the vesicle binding response was 139% (inactive). Further, the inhibition was 14.2% (inactive) in assay [7], -9.57% (inactive) in assay [11] and 12% (inactive) in [15]. Further, the superoxide response (% of plate) in assay [8] is 93.1% (inactive). In addition, the aptamer binding inhibition in assay [9] is 3% (inactive). Besides, the results for the response in [10] and in assay [12] were -2.11% (inactive) and -0.43% (inactive), respectively. Moreover, the binding (% of control) in assay [13] is 97.8% (inactive). In assay [14], the efflux inhibition (fraction of control) was -0.35 (inactive). Besides, in [16], the differentiation response was 8.19% (inactive).
Take `Cc1nc(-c2coc3c(CN(C)C)c(O)ccc3c2=O)cs1`: the percent of DMSO control GFP in [1] was 92.6% (inactive). Also, the GFP response vs DMSO in assay [2] was 131% (inactive); in assay [4], 85.8% (inactive). Also, the percent response of DMSO control in [3] was 104% (inactive). In assay [5], the GFP response, % of DMSO was 88% (inactive). In assay [6], this compound registered a double positive events of 61.6%. Also, in [6], the vesicle binding response was 143% (inactive). Further, the inhibition in assay [7] was -26.5% (inactive); in assay [11], 2.27% (inactive); in [15], 11% (inactive). The superoxide response (% of plate) in [8] is 98.6% (inactive). In addition, the aptamer binding inhibition in assay [9] is 6% (inactive). The response in [10] is 4.53% (inactive); in assay [12], -0.21% (inactive). Besides, the binding (% of control) in assay [13] is 105% (inactive). Moreover, in assay [14], the efflux inhibition (fraction of control) was -0.46 (inactive). The differentiation response in assay [16] is -1.64% (inactive).
As to `Cc1cc(OC(=O)CNC(=O)OC(C)(C)C)c2c(C)cc(=O)oc2c1`, in assay [1], the percent of DMSO control GFP was 101% (inactive). Moreover, the GFP response vs DMSO in assay [2] is 105% (inactive); in assay [4], 108% (inactive). In addition, the percent response of DMSO control in [3] is 97.7% (inactive). Also, the GFP response, % of DMSO in assay [5] was 111% (inactive). Moreover, in assay [6], the double positive events is 62.2%. For the same compound, in assay [6], the vesicle binding response is 460% (inactive). Besides, the inhibition is 10.8% (inactive) in [7], 6.94% (inactive) in assay [11] and 2% (inactive) in assay [15]. Also, the superoxide response (% of plate) in assay [8] is 107% (inactive). For the same compound, the aptamer binding inhibition in assay [9] is 3% (inactive). In addition, the response in assay [10] is -17.2% (inactive); in [12], -0.27% (inactive). For the same compound, in assay [13], the binding (% of control) is 93.1% (inactive). Further, the efflux inhibition (fraction of control) in assay [14] was 0 (inactive). For the same compound, the differentiation response in assay [16] was 3.88% (inactive).
Consider `COc1cccc(CC(=O)NCC2COc3ccccc3O2)c1OC` (stereo not drawn), for which the percent of DMSO control GFP in assay [1] is 103% (inactive). In addition, the figures for the GFP response vs DMSO in [2] and in assay [4] were 105% (inactive) and 102% (inactive), respectively. Further, the percent response of DMSO control in assay [3] was 101% (inactive). Further, the GFP response, % of DMSO in [5] is 106% (inactive). Besides, the double positive events in [6] came to 60.9%. For the same compound, the vesicle binding response in assay [6] was 230% (inactive). The inhibition in assay [7] was 6.95% (inactive); in [11], -3.19% (inactive); in assay [15], 63% (active). In addition, the superoxide response (% of plate) in assay [8] was 92.8% (inactive). For the same compound, the aptamer binding inhibition in assay [9] was 2% (inactive). The results for the response in [10] and in assay [12] were 3.04% (inactive) and -3.58% (inactive), respectively. Moreover, the binding (% of control) in assay [13] was 103% (inactive). Moreover, in [14], the efflux inhibition (fraction of control) was -0.1 (inactive). For the same compound, the differentiation response in assay [16] is -6.03% (inactive).
